Source: PubChem
Hits are enriched below; roughly 3.6% of the tested compounds scored in any of these assays.
BoNT-A LC inh2 = inhibitors of Botulinum neurotoxin A light chain protease | 0.17% of 360,000 active | multiplex microsphere protease substrate cleavage, flow cytometry | inhibition, % at 10 µM
Bead autofluor = compound fluorescence in toxin protease inhibitor counterscreen. compound autofluorescence counterscreen, microsphere flow cytometry; stronger effect = higher value. fluorescence intensity (no concentration beside the values). 3.1% of 360,000 active; in the data active = fluorescence intensity above about 16000; inconclusive = no clear call, values can overlap the other calls
BoNT F protease = BoNT F light chain protease inhibition; Multiplex microsphere protease cleavage assay, flow cytometry; 0.22% of 360,000 active; AID 588497; inhibition, % at 10 µM; in the data active = inhibition above about 35%, passing the limit was not always enough; inconclusive = no clear call, values can overlap the other calls
BJeLR lethal = BJeLR cell viability loss; inhibition, % (no concentration beside the values); BJeLR (HRASV12) viability, CellTiter-Glo ATP luminescence, 48 h; 0.17% of 300,000 active; in the data active = inhibition above about 50%; inconclusive = no clear call, values can overlap the other calls
SARS 3CLpro inh = SARS-CoV 3CLpro protease inhibition | 0.14% of 290,000 active | inhibition, % at 6 µM | recombinant SARS-CoV 3CLpro, quenched FRET peptide cleavage | P0C6X7; in the data active = inhibition above about 12%
Anthrax LF inh2 = anthrax lethal factor protease inhibition. P15917. multiplex microsphere protease cleavage assay, LF. inhibition, % at 10 µM. 0.12% of 360,000 active
Target sequence (P15917 whole entry, looked up): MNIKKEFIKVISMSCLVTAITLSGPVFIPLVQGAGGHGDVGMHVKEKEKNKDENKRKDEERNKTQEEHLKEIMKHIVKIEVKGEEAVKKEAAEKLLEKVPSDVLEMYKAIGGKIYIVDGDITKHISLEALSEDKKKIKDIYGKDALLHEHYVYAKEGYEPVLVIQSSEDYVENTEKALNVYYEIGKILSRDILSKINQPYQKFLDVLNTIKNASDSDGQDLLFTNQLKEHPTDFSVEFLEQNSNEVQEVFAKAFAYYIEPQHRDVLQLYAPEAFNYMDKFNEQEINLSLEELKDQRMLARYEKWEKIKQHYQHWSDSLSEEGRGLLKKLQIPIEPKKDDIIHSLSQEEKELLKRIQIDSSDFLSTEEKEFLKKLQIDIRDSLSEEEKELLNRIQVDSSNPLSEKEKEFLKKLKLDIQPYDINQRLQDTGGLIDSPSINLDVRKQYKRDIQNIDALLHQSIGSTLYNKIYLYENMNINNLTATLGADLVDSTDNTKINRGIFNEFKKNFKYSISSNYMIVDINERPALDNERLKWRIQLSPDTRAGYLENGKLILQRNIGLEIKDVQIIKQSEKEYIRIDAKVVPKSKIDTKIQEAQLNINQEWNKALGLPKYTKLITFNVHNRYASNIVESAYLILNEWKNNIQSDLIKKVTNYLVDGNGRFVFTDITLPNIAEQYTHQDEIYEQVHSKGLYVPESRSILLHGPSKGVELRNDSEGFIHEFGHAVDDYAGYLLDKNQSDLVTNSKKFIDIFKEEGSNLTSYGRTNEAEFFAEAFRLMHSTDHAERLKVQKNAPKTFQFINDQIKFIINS
Of the large screens only hits and unclear results are named; the others gave an inactive call. Cut-off read from the data, not from the text of the source, unless noted: active = inhibition above about 30%; inconclusive = no clear call, values can overlap the other calls; inactive = below that.

Cc1c(/C=N/NC(=O)c2cccnc2)c2ccccc2n1Cc1ccccc1	Bead autofluor 24760
N#CC1(NC(=O)COC(=O)c2nc(Cl)c(Cl)c(N)c2Cl)CCCCC1	Bead autofluor inconclusive (no result: SARS 3CLpro inh)
CCOc1ccc(NC(=O)COc2ccc(C(=O)NC(C)c3ccc(S(N)(=O)=O)cc3)cc2OC)cc1 (configuration not stated)	none (no result: SARS 3CLpro inh)
Cc1c(C(=O)NC(C)c2ccncc2)oc2ccccc12 (configuration not stated)	BoNT-A LC inh2 inconclusive, Bead autofluor 21661
Cc1ccc(S(=O)(=O)c2c(N)n(CCC(C)C)c3nc4ccccc4nc23)cc1	Bead autofluor 22605
O=C(NCc1ccc(F)cc1)c1cc(S(=O)(=O)N2CCOCC2)ccc1F	BoNT-A LC inh2 inconclusive, Bead autofluor 21187
COCCNC(=O)CSc1nc2ccccc2c(=O)n1-c1cccc(OC)c1	Bead autofluor 21564
CC1(C(=O)NS(=O)(=O)c2ccc(F)cc2F)CCN1C(=O)CC(c1ccccc1)c1ccccc1 (configuration not stated)	none (no result: BJeLR lethal, SARS 3CLpro inh)
CCN(C(=O)Cn1c(=O)oc2ccccc21)c1cccc(C)c1	none
CCOc1ccccc1NC(=S)N(Cc1cc2ccc(C)cc2[nH]c1=O)CC1CCCN1CC (configuration not stated)	none
CC(=O)Nc1nonc1NC(=O)CSc1ncn[nH]1	Bead autofluor 21267
Cc1cc2n(n1)C(c1ccc(N(C)C)cc1)Nc1ccccc1-2 (configuration not stated)	Bead autofluor 20611
O=C(NC1CCCCC1)n1c(=O)oc2ccccc21	Bead autofluor 23174
Clc1ccc(-n2ncc3c(NCc4ccccn4)ncnc32)cc1	Bead autofluor 19639
O=C(CN1CCN(S(=O)(=O)c2cccs2)CC1)N1CCCCC1	none (no result: BJeLR lethal, SARS 3CLpro inh)
FC(F)(F)c1cc(-c2ccco2)nc(N2CCN(c3ccccc3)CC2)n1	Bead autofluor 25233
Cc1c(C(=O)NCc2cccnc2)oc2ccccc12	Bead autofluor 23977
CCON1C(=O)C2(CCCCC2)C(=O)C12C=CCCC2 (configuration not stated)	none (no result: BJeLR lethal, SARS 3CLpro inh)
O=C(Nc1cccc(C(=O)O)c1)/C(=C/c1ccc([N+](=O)[O-])cc1)NC(=O)c1ccccc1	none
CC(C)OC(=O)c1cccnc1N1CCN(c2cccc(Cl)c2)CC1	none
Cc1cc2n(n1)C(c1ccc3c(c1)OCO3)Nc1ccccc1-2 (configuration not stated)	Bead autofluor 21039
CCOc1ccc(C(C)(N)C(=O)O)cc1 (configuration not stated)	BoNT-A LC inh2 inconclusive, Bead autofluor 22131 (no result: BJeLR lethal)
Cc1cc(Cl)ccc1OCC(=O)OC(C)C(=O)N(C)C (configuration not stated)	none
Nn1c(-c2ccc(F)cc2)nc2ccccc2c1=O	none
CCCN1C(=O)/C(=C/c2ccc(C)s2)SC1=Nc1ccc(OC)cc1	none
Cc1onc(-c2ccccc2Cl)c1C(=O)NCC(=O)O	none
CCN1CCN(C(c2ccccn2)c2c(NC(=O)c3ccccc3)sc(C)c2C)CC1 (configuration not stated)	none
Cc1ccc(-c2noc(CNc3ccccc3)n2)cc1	BoNT-A LC inh2 inconclusive, Bead autofluor 21856
Cc1cc(C)nc(N2CCC(C(=O)NC3CCCc4ccccc43)CC2)n1 (configuration not stated)	Bead autofluor 19820
O=C(Nc1cccc(Br)c1)c1ccc2c(c1)SC1=NS(=O)(=O)CCN12	none (no result: BJeLR lethal, SARS 3CLpro inh)
COc1cc(OC)cc(C(=O)OCCCOC(=O)c2cc(OC)cc(OC)c2)c1	none
CC(C)CCP(=O)(O)c1ccccc1	Bead autofluor 22957 (no result: BJeLR lethal)
O=C(CN1c2cccc3cccc(c23)S1(=O)=O)N1CCOCC1	Bead autofluor 16664
CN(CC(=O)Nc1ccc(F)cc1)C(=O)c1ccc(OCc2ccccc2)cc1	none (no result: BJeLR lethal, SARS 3CLpro inh)
Cc1cccc(C(=O)O/N=C(\N)c2ccc(Br)cc2)c1	none
O=C(O)CSCNC(=O)C12CC3CC(CC(C3)C1)C2	Bead autofluor 16463
CN(C)C(=O)N1CCc2ccc([N+](=O)[O-])cc21	none (no result: BJeLR lethal, SARS 3CLpro inh)
O=C(Nc1ccc(Cl)c(Cl)c1)c1ccc(Cn2cc(Cl)cn2)cc1	none
COCCCC1CCN(C(=O)C2CCC(=O)N(CC3CCCCC3)C2)CC1 (configuration not stated)	none
Cc1cc(C)n(CCCNC(=O)c2ccc(S(=O)(=O)NCc3ccco3)cc2)n1	BoNT-A LC inh2 inconclusive, Bead autofluor 21580
O=C(c1cc(Cl)cc(Cl)c1)N1CCOCC1	Bead autofluor 20304
CCN(CC)C(=O)CSCc1cnn(-c2ccccc2)c1-n1cccc1	BoNT-A LC inh2 inconclusive, Bead autofluor 22480
Cc1cc(C)nc(N2CCCC(C(=O)Nc3nnc(C)s3)C2)n1 (configuration not stated)	none
O=C(c1cccs1)n1cc(C(=S)N2CCOCC2)c2ccccc21	Bead autofluor 20879
CCCn1ncc(OC)c(Cl)c1=O	Bead autofluor 21990
CC1=C(C(=O)OC(C)C)C(c2cccs2)N2C(=O)CCSC2=N1 (configuration not stated)	Bead autofluor 25343
Cc1ccc(S(=O)c2ccc(C)cc2)cc1	BoNT-A LC inh2 inconclusive, Bead autofluor 20056
O=C(CN1CCc2ccccc2C1)Nc1ccccc1C(=O)NC1CC1	none (no result: BJeLR lethal, SARS 3CLpro inh)
O=C(c1ccc(CNS(=O)(=O)c2ccccc2)cc1)N1CCN(c2ccccn2)CC1	none (no result: BJeLR lethal)
Cn1nc(-c2ccc(N3CCCCC3)c(NC(=O)c3ccco3)c2)c2ccccc2c1=O	BoNT-A LC inh2 inconclusive, Bead autofluor 23305
CC(C)Cn1cnc2c1c(=O)n(CC(=O)NC(=O)NC(C)(C)C)c(=O)n2Cc1ccccc1	none
CC(O)c1cccc(NC2=CC(=O)CC(C)(C)C2)c1 (configuration not stated)	Bead autofluor 22635
Cc1cc2cc(CNC(=S)NCc3ccccc3)ccc2n1C	BoNT-A LC inh2 45
C/C(=N\NC(=O)C(C)Oc1ccc([N+](=O)[O-])cc1)c1ccccn1 (configuration not stated)	BoNT-A LC inh2 inconclusive, Bead autofluor 24747
CC1CCCCC1NC(=O)COC(=O)CNC(=O)c1cccc(F)c1 (configuration not stated)	none
O=C(CC1SC(N2CCCC2)=NC1=O)Nc1ccc(C(=O)NCc2ccc(F)cc2)cc1 (configuration not stated)	none (no result: BJeLR lethal, SARS 3CLpro inh)
CC1CCC2(CC1)NC(=O)N(CC(=O)NCc1ccc(Cl)cc1)C2=O (configuration not stated)	none (no result: BJeLR lethal, SARS 3CLpro inh)
O=C(NC12CC3CC(CC(C3)C1)C2)c1cncc(Br)c1	none
CC(=O)N1N=C(c2ccc3nccnc3c2)CC1c1ccccc1 (configuration not stated)	Bead autofluor 20160
COc1cccc(-c2nnc3n2N=C(c2cccc(Br)c2)CS3)c1	BoNT-A LC inh2 inconclusive, Bead autofluor 20881
